Among the data in PubChem BioAssay are composite z-score and z-score values, retold here.

The subject of test [1] is Plasmodium falciparum Sir2 (PF13_0152, Sir2A). The test is described as follows: pfSir2 binders on small-molecule microarrays, primary screen, biochemical, small-molecule microarray, 635 nm fluorescence (AID 1098).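 Also: score merges spot fluorescence intensity with its signal-to-noise ratio.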 The settings on record: small-molecule microarray binding, fluorescence 635 nm; higher = more signal.
The nature of test [2]: small-molecule microarray binders of probe aDKK1, primary screen, biochemical, biotinylated probe, 635/667 nm fluorescence (AID 1099).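 Also: score merges 667nm spot fluorescence with signal to noise across triplicate slides.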 The conditions noted are these: higher = more signal.
A short description of test [3]: small-molecule microarray binders of probe aCHRDL2, primary screen, biochemical, biotinylated probe, 635/667 nm fluorescence (AID 1100). The settings on record: higher = more signal.
The nature of test [4]: splicing luciferase reporter signal modulators, primary screen, spliceosome inhibition project, cell-based, HEK293, splice +/- reporter (AID 1101).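 Also: HEK293 cells carrying a splicing-competent luciferase reporter gene; test concentration not given here.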 The conditions noted are these: luminescence, 24 h, higher = more signal, called active from +8 up or from −8 down. (In general: In a reporter assay the amount or activity of a reporter protein is the signal.)
The target in test [5] is Fibroblast growth factor 10 (Homo sapiens) (UniProt O15520). The test is described as follows: FGF10 binders on small-molecule microarrays, primary screen, biochemical, small-molecule microarray, 635 nm fluorescence (AID 1102). The settings on record: FGF10 binding, fluorescence 635 nm, higher = more signal.
For test [6], the system named is glycogen synthase kinase-3 (GSK3A per assay name; protocol says GSK3B). The experiment in a line: GSK3 binders on small-molecule microarrays, primary screen, biochemical, small-molecule microarray, 635 nm fluorescence, GSK3A (AID 1103). Also: the record names both GSK3A and GSK3B. The settings on record: small-molecule microarray binding, fluorescence 635 nm; higher = more signal.
The target in test [7] is Epidermal growth factor receptor (Homo sapiens) (UniProt P00533). The test is described as follows: EGFR binders on small-molecule microarrays, primary screen, biochemical, small-molecule microarray, 635 nm fluorescence (AID 1104).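 Also: score merges 667 nm emission intensity with spot signal to noise over triplicate slides.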 The conditions noted are these: EGFR binding, higher = more signal.
In test [8] the target is Follistatin-related protein 3 (Homo sapiens) (UniProt O95633). The experiment in a line: FSTL3 binders on small-molecule microarrays, primary screen, biochemical, small-molecule microarray, 635 nm fluorescence (AID 1105).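 Also: score merges emission near 667 nm and signal to noise per printed spot across three slides.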 The conditions noted are these: FSTL3 binding, higher = more signal.
Test [9] concerns the target Dickkopf-related protein 1 (Homo sapiens) (UniProt O94907). The experiment in a line: DKK1 binders on small-molecule microarrays, primary screen, biochemical, small-molecule microarray, 635 nm fluorescence scan (AID 1106).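 Also: score merges emission near 667 nm with signal to noise over three replicate slides.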 The settings on record: DKK1 binding, higher = more signal.
The test system of test [10] is Inhibin beta A chain (activin A). The experiment in a line: INHBA (activin A) binders on microarrays, primary screen, biochemical, small-molecule microarray, 635 nm fluorescence scan (AID 1107).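 Also: mouse activin A protein probed at 4.33 µg/mL on printed slides; score merges bound-protein fluorescence near 667 nm with spot signal-to-noise.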 The conditions noted are these: small-molecule microarray binding, higher = more signal.
For test [11], the system named is Human papillomavirus type 1a protein E7 (residues 44-93). The experiment in a line: HPV1a E7 fragment binders on microarrays, primary screen, biochemical, small-molecule microarray, residues 44-93, 635 nm fluorescence (AID 1108).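 Also: E7 fragment applied at 1 µg/mL in TBST for 1 h at 4 C; score combines spot fluorescence with its signal to noise ratio.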 The conditions noted are these: small-molecule microarray binding, fluorescence 635 nm; higher = more signal.
Test [12] in a line: modulators of HCV replicon luciferase signal, primary screen, HCV replication inhibitor project, Huh7 cells, luciferase reporter (AID 1109).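 Also: huh7 hepatoma cells harbouring a luciferase neomycin HCV replicon reporter; luciferase luminescence as measure of HCV replicon replication; test concentration not given here.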 The conditions noted are these: 48 h, higher = more signal. Background: A replicon is a self-replicating genome or part of one, used to study replication in cells.
In test [13] the target is Left-right determination factor 2 (Homo sapiens) (UniProt O00292). The test is described as follows: LEFTY2 binders on small-molecule microarrays, primary screen, biochemical, small-molecule microarray, 635 nm fluorescence scan (AID 1110). The conditions noted are these: LEFTY2 binding, higher = more signal.
Test [14] addresses Calmodulin-1 (Homo sapiens) (UniProt P0DP23). The test is described as follows: CALM1 binders on microarrays, EGTA buffer, profiling panel, biochemical, small-molecule microarray, Cy5-labelled CALM1 (AID 1111).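 Also: labelled calmodulin applied in Tris saline Tween buffer holding calcium plus EGTA and DTT.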 The settings on record: Cy5-CALM1 binding fluorescence, higher = more signal.
Test [15] shares this target. The experiment in a line: calcium-bound CALM1 binders on microarrays, profiling panel, artefact control for SMM control-protein annotation, biochemical, small-molecule microarray, Cy5-labelled CALM1, plus calcium (AID 1112).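 Also: score merges spot fluorescence with signal to noise from triplicate slides.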 The settings on record: Cy5-CALM1 binding fluorescence, higher = more signal.
Test [16] is described as follows: small-molecule microarray binders of probe aWnt5a, primary screen, biochemical, biotinylated probe, 635/667 nm fluorescence (AID 1113).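 Also: score merges 667 nm fluorescence intensity with signal-to-noise per printed feature.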 The settings on record: higher = more signal.
Test [17] is described as follows: small-molecule microarray binders of probe aShh, primary screen, biochemical, biotinylated probe, 635/667 nm fluorescence (AID 1114).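 Also: probe is biotin-labelled aShh protein from a stem cell growth factor screen; measures binding of labelled protein to compounds printed on the slide; score merges feature fluorescence at 667 nm with signal-to-noise.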 The conditions noted are these: higher = more signal.
The nature of test [18]: small-molecule microarray binders of probe aNog, primary screen, biochemical, biotinylated probe, 635/667 nm fluorescence (AID 1115).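 Also: probe is biotinylated aNog protein used at 0.15 µg/mL for 1 h at 4 C; z-score combines 667 nm fluorescence of each spot with its signal to noise.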 The conditions noted are these: higher = more signal.
The target of test [19] is Torsin-1A-interacting protein 1 (Homo sapiens) (UniProt Q5JTV8). The experiment in a line: LAP1 binders from COS7 cell lysate, primary screen, small-molecule microarray, 635/667 nm fluorescence (AID 1116). The conditions noted are these: COS7-hLAP1 lysate binding, 635 nm fluorescence, higher = more signal.
The target in test [20] is Alpha-bungarotoxin (Bungarus multicinctus) (UniProt P60615). The test is described as follows: alpha-bungarotoxin binders on microarray, profiling panel, artefact control for SMM control protein annotation, biochemical, small-molecule microarray, Alexa647 label, 635/667 nm fluorescence (AID 1117). The settings on record: alpha-BTX-A647 binding fluorescence, higher = more signal.

Calls of active or inactive are those of the source.

Fibroblast growth factor 10 (Homo sapiens), sequence (O15520 whole entry, looked up): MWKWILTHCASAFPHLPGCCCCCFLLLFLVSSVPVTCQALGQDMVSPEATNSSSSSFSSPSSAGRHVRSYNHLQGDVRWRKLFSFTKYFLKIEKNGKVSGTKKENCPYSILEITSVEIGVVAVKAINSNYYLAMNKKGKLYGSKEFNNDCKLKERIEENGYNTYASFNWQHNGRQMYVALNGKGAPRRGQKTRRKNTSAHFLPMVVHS
Follistatin-related protein 3 (Homo sapiens), sequence (O95633 whole entry, looked up): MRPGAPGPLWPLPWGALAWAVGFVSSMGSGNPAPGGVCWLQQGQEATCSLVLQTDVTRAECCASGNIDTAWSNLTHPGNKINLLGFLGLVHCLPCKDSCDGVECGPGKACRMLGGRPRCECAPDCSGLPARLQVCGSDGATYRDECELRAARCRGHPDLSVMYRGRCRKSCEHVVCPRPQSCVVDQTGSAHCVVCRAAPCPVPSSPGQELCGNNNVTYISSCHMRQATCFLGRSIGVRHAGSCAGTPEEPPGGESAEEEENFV
Torsin-1A-interacting protein 1 (Homo sapiens), sequence (Q5JTV8 whole entry, looked up): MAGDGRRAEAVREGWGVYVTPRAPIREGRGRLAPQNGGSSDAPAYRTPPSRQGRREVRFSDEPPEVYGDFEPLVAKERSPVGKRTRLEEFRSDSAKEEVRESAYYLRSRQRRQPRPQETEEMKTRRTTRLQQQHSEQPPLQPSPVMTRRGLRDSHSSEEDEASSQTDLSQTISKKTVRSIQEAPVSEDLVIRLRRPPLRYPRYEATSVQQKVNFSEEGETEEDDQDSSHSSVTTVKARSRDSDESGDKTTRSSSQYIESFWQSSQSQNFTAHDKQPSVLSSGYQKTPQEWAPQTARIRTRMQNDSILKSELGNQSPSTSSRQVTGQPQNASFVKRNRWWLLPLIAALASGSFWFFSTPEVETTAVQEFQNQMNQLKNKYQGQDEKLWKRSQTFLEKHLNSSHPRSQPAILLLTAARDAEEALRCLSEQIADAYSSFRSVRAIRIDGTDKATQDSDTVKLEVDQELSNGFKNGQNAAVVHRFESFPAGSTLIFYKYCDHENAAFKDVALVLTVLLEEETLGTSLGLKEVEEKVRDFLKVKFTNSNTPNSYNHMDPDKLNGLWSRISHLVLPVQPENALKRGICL
Left-right determination factor 2 (Homo sapiens), sequence (O00292 whole entry, looked up): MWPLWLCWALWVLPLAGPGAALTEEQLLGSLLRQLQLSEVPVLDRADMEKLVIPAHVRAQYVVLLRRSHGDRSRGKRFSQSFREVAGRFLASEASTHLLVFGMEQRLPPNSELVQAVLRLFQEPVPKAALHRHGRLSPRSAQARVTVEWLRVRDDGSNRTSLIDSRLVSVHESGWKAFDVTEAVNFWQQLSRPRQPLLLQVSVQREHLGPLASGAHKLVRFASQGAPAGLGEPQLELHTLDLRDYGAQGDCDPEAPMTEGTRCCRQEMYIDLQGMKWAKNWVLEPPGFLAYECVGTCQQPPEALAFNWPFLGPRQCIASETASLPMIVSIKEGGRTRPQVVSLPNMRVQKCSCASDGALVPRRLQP
Alpha-bungarotoxin (Bungarus multicinctus), sequence (P60615 whole entry, looked up): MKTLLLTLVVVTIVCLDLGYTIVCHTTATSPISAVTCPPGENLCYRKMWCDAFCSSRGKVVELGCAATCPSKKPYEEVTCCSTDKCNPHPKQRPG
Dickkopf-related protein 1 (Homo sapiens), sequence (O94907 whole entry, looked up): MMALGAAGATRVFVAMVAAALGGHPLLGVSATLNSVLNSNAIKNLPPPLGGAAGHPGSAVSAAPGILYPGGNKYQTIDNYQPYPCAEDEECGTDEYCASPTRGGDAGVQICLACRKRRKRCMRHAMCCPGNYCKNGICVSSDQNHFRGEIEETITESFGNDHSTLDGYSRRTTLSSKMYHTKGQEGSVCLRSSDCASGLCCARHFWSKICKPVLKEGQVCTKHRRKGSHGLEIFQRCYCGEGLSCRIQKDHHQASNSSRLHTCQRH
Epidermal growth factor receptor (Homo sapiens), sequence (P00533 whole entry, looked up): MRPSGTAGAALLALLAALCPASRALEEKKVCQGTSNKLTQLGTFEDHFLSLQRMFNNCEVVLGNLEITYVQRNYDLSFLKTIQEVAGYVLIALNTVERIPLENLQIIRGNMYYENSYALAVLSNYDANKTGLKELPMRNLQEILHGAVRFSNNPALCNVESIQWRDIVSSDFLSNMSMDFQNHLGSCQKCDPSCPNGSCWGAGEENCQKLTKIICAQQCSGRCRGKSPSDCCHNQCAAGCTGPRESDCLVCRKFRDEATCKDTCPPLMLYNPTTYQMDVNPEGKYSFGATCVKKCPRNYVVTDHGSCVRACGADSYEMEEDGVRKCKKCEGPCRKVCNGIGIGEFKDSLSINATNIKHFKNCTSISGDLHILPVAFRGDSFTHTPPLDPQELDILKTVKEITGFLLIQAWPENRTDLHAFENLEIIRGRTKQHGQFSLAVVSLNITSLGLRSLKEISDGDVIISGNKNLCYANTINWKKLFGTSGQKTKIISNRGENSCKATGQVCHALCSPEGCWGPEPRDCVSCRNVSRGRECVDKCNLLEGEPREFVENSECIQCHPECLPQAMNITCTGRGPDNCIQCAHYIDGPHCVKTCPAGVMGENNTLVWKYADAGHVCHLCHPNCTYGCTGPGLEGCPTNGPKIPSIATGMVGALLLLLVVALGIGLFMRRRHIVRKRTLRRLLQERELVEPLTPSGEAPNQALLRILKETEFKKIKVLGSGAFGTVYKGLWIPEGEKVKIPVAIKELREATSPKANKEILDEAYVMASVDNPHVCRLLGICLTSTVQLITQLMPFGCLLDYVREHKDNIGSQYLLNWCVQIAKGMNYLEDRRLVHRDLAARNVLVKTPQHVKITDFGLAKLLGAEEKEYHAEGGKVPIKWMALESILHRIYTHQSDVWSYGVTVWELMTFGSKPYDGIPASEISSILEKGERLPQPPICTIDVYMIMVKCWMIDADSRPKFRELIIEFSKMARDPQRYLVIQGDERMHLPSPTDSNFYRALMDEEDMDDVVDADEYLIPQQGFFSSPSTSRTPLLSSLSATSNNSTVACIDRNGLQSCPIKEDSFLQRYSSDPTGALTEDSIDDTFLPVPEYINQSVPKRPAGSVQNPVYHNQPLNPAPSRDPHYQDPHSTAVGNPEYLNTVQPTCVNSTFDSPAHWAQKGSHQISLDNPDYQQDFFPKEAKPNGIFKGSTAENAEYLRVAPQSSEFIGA

`CCCCCN1CC=CC23O[C@@H]4/C=C\CCCOC(=O)C4[C@H]2C(=O)N(CCCCCCO)[C@@H]3C1=O` (stereo not given in full): the composite z-score was 1.43 in test [1]; -0.231 in test [2]; 0.139 in [3]; -0.894 in test [5]; 0.233 in test [6]; -0.0633 in test [7]. Besides, the composite z-score was -0.0242 in [8]; -1.22 in test [9]; 1.26 in [10]; -0.0348 in test [11]; -0.545 in test [13]; -0.758 in test [14]. Also, the composite z-score in [15] was -0.0227; in test [16], -0.154; in test [17], -0.0035; in [18], -0.237; in test [19], 1.09; in [20] it was -0.752. In addition, the z-score in test [4] is -3.07 (inactive); in test [12], -0.857.
As to `O=c1cccc(C=Cc2ccccc2)o1`, the composite z-score in test [1] was -1.32; in test [2], 0.121; in [3], 0.756; in [5], -0.629; in test [6] it was 0.0144; in test [7], -1.16. Also, the composite z-score in [8] is -0.657; in test [9], -1.36; in test [10], 0.758; in [11] it was -0.64; in test [13], -1.31; in test [14], -0.471. In addition, the composite z-score in [15] is -0.274; in [16], -0.145; in test [17], 0.147; in test [18], -0.411; in [19], -0.363; in test [20] it was -0.374. For the same compound, the z-score in test [4] is -0.121 (inactive); in test [12], -0.854.
As to `CCOC(=O)[C@H]1C/C=C/C[C@H](C(=O)OCC)C(=O)O[C@H]2[C@@H](OC)O[C@H](CO)[C@@H](OC(=O)Nc3ccc4c(c3)OCO4)[C@@H]2OC1=O`, the composite z-score in [1] was 0.353; in test [2] it was 0.0005; in [3] it was 0.0193; in [5], 0.79; in [6] it was 0.677; in test [7], -0.407. In addition, the composite z-score in [8] was 0.294; in [9] it was -0.009; in test [10], 0.456; in test [11], 0.433; in test [13], -0.261; in [14] it was 0.346. Also, the composite z-score in test [15] worked out at 0.152; in [16] it was 0.0608; in [17] it was 0.28; in test [18], 0.122; in test [19] it was 0.591; in [20], 0.167. The z-score was -1.14 (inactive) in [4] and -3.52 in test [12].
As to `Cc1ccccc1C(O)C1C=CC2C(=O)N(C)C(=O)C2N1Nc1ccccc1` (stereo not given), the composite z-score in [1] is 1.06; in test [2], 0.973; in test [3] it was 1.07; in test [5], 0.2; in [6], 0.63; in test [7] it was -0.0369. Also, the composite z-score in test [8] was 0.304; in test [9] it was 0.0139; in [10] it was 1.16; in [11], 0.633; in test [13], 0.103; in test [14], 2.3. Also, the composite z-score in [15] is 1.06; in test [16], 0.111; in test [17], -0.0289; in test [18] it was 1.07; in test [19] it was 1.91; in test [20], 1.08. For the same compound, the z-score in [4] was 0.0737 (inactive); in test [12], -0.712.
With `C=CCC(OC(C)=O)[C@@H]1[C@@H](N(Cc2cc3ccccc3o2)C(=O)c2ccc(C)cc2)c2cc(OCCCO)ccc2N1C(=O)c1ccc2ccccc2c1` (stereo not given in full), the composite z-score in test [1] was -0.119; in test [2], -0.0022; in [3], 0.263; in [5] it was 0.299; in test [6] it was -0.274; in test [7], 0.105. Also, the composite z-score in test [8] is 0.194; in test [9], 0.0379; in test [10] it was 1.46; in test [11], 0.0468; in [13], 0.161; in test [14] it was -0.0375. Further, the composite z-score in [15] is 0.37; in test [16], -0.0644; in [17], 0.313; in [18] it was -0.314; in test [19], 0.189; in test [20], -0.298. In addition, the z-score is -0.422 (inactive) in test [4] and -0.274 in test [12].
